# Reference: the supplement of paper PMC11634586
# Structures can show the parent of a compound that is named as a salt. A number with no mark means an inactive call.
# Test system: NCI-H1688
# Assay: inhibition of cell viability relative to untreated control (fraction); higher = stronger growth inhibition, active = 0.5 or more
# Details: 30 µM; 24 h
# Description: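 Natural product library (TargetMol, 640 compounds) screened on NCI-H1688 SCLC cells at 30 µM for 24 h; viability by CCK-8 absorbance at 450 nm, normalised to untreated control and expressed as inhibition rate (fraction). Compounds with >50% reduction in viability were selected as hits.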
row,SMILES,inhibition of cell viability
1,COc1cccc2c1cc([N+](=O)[O-])c1c(C(=O)O)cc3c(c12)OCO3 [Aristolochic Acid],0.49
2,C[C@]12CCC(=O)C=C1CC[C@@H]1[C@@H]2CC[C@@]2(C)[C@H]1CC[C@]2(C)O [17-Methyltestosterone],0.403
3,C[C@@H]1CC[C@@]2(OC1)O[C@H]1C[C@H]3[C@@H]4CC=C5C[C@@H](O[C@@H]6O[C@H](CO)[C@@H](O[C@@H]7O[C@@H](C)[C@H](O)[C@@H](O)[C@H]7O)[C@H](O)[C@H]6O[C@@H]6O[C@@H](C)[C@H](O)[C@@H](O)[C@H]6O)CC[C@]5(C)[C@H]4CC[C@]3(C)[C@H]1[C@@H]2C [Dioscin],0.976 (active)
4,COc1cc2c3c(c1OC)-c1ccccc1C[C@H]3N(C)CC2 [Nuciferine],0.173
5,C[C@H]1CC(=O)C[C@@H]2CC[C@H]3[C@@H]4CC[C@H](O)[C@@]4(C)CC[C@@H]3[C@]21C [Mesterolone],0.237
6,COC1=C[C@@H]2[C@@H]3Cc4ccc(OC)c(O)c4[C@]2(CCN3C)CC1=O [Sinomenine],-0.13
7,N#CCCN [3-Aminopropionitrile fumarate],-0.137
8,COc1cccc(C=O)c1OC [o-Veratraldehyde],-0.267
9,"CN1CCc2cc3c(cc2C1C1OC(=O)c2c1ccc1c2OCO1)OCO3 (single isomer, unassigned; (+)) [(+)-Bicuculline]",-0.023
10,COc1cc(C2OCC3C(c4cc(OC)c(O[C@@H]5O[C@H](CO)[C@@H](O)[C@H](O)[C@H]5O)c(OC)c4)OCC23)cc(OC)c1O[C@H]1O[C@@H](CO)[C@H](O)[C@@H](O)[C@@H]1O (stereo not given in full) [Eleutheroside E],0.231
11,CC(=O)[C@]1(O)CC[C@@]2(O)[C@]1(C)[C@H](OC(=O)/C=C(\C)C(C)C)C[C@@H]1[C@@]3(C)CC[C@H](O)CC3=CC[C@]12O [Caudatin],0.161
12,C[C@@H]1CC[C@H]2[C@@H](C)C(=O)O[C@@H]3O[C@@]4(C)CC[C@@H]1[C@]32OO4 [Artemisinin],0.118
13,O=c1ccc2cc(O[C@@H]3O[C@H](CO)[C@@H](O)[C@H](O)[C@H]3O)c(O)cc2o1 [Esculin],-0.139
14,C[C@H]1C(=O)O[C@@H]2CCN3CC=C(COC(=O)[C@](C)(O)[C@]1(C)O)[C@H]23 [Monocrotaline],0.161
15,CC1=C(O)C(=O)C=C2C1=CC=C1[C@@]2(C)CC[C@@]2(C)[C@@H]3C[C@](C)(C(=O)O)CC[C@]3(C)CC[C@]12C [Celastrol],1 (active)
16,C[C@@H]1CC[C@@]2(OC1)O[C@H]1[C@@H](O)[C@H]3[C@@H]4CC[C@H]5C[C@@H](O[C@@H]6O[C@H](CO)[C@H](O[C@@H]7O[C@H](CO)[C@@H](O)[C@H](O[C@@H]8OC[C@@H](O)[C@H](O)[C@H]8O)[C@H]7O[C@@H]7O[C@H](CO)[C@H](O)[C@H](O[C@@H]8O[C@H](CO)[C@@H](O)[C@H](O)[C@H]8O)[C@H]7O)[C@H](O)[C@H]6O)[C@H](O)C[C@]5(C)[C@H]4CC[C@]3(C)[C@H]1[C@@H]2C [Digitonin],1.01 (active)
17,CC[C@H]1CN2CC[C@H]1C[C@@H]2[C@@H](O)c1ccnc2ccc(OC)cc12 [Hydroquinidine],-0.0507
18,COc1cc(OC)c(OC)cc1C=O [Asarylaldehyde],-0.42
19,C=C[C@@H]1C2=CCOC(=O)C2=CO[C@H]1O[C@@H]1O[C@H](CO)[C@@H](O)[C@H](O)[C@H]1O [Gentiopicrin],-0.0346
20,CC(C)(C)[C@]1(O)CC2OC(=O)CC23C(=O)OC2OC(=O)[C@H](O)C231 (stereo not given in full) [Bilobalide],0.155

row,SMILES,inhibition of cell viability
1,N#C[C@H](O[C@@H]1O[C@H](C(=O)O)[C@@H](O)[C@H](O)[C@H]1O)c1ccccc1 [Laetrile],0.0291
2,C[C@]12CC[C@H](O)C[C@H]1CC[C@@H]1[C@@H]2CC[C@]2(C)[C@@H](c3ccc(=O)oc3)CC[C@]12O [Bufalin],0.985 (active)
3,NCCc1c[nH]c2ccc(O)cc12 [Serotonin hydrochloride],0.104
4,CC1=CC(=O)c2c(O)cccc2C1=O [Plumbagin],1 (active)
5,CN(C)CCc1ccc(O)cc1 [Hordenine],0.0129
6,CC1=C2C[C@H]3[C@@H](CC=C4C[C@@H](O)CC[C@@]43C)[C@@H]2CC[C@]12O[C@@H]1C[C@H](C)CN[C@H]1[C@H]2C [Cyclopamine],0.162
7,COc1cc2c(cc1OC)C13CCN4CC5=CCOC6CC(=O)N2C1C6C5CC43 (stereo not given) [Brucin],-0.145
8,O=c1ccc2ccc3occc3c2o1 [Isopsoralen],-0.0131
9,COc1ccc(CC2NCCc3cc(OC)c(OC)cc32)cc1OC (stereo not given) [Tetrahydropapaverine hydrochloride],0.125
10,CN1[C@@H]2CC[C@H]1C[C@@H](OC(=O)[C@H](CO)c1ccccc1)C2 [L-Hyoscyamine],0.305
11,C=C(C)[C@H]1Cc2c(ccc3c2O[C@@H]2COc4cc(OC)c(OC)cc4[C@@H]2C3=O)O1 [Rotenone],0.823 (active)
12,CN1[C@@H]2CC[C@H]1C[C@@H](OC(=O)C(CO)c1ccccc1)C2 (stereo not given in full) [Atropine],-0.146
13,CN1[C@H]2C[C@H](OC(=O)[C@H](CO)c3ccccc3)C[C@@H]1[C@@H](O)C2 [Anisodamine],0.2
14,CC(=O)O[C@H]1[C@H]2[C@@H](OC(=O)Cc3ccccc3)[C@@H](C)C[C@]2(OC(C)=O)C(=O)/C(C)=C/[C@@H]2[C@H](CC[C@@]13CO3)C2(C)C [Euphorbiasteroid],0.499
15,C[C@@H]1O[C@@H](O[C@H]2C[C@@H](O)[C@]3(CO)[C@H]4[C@H](O)C[C@]5(C)[C@@H](C6=CC(=O)OC6)CC[C@]5(O)[C@@H]4CC[C@]3(O)C2)[C@H](O)[C@H](O)[C@H]1O [Ouabain octahydrate],0.99 (active)
16,CCN1C[C@]2(COC)[C@H](O)C[C@H](OC)[C@@]34[C@@H]5C[C@@]6(O)[C@H](OC(=O)c7ccccc7)[C@@H]5[C@@](OC(C)=O)([C@@H]([C@H](OC)[C@H]23)[C@@H]14)[C@@H](O)[C@@H]6OC [Aconitine],-0.116
17,"CCC1(O)C(=O)OCc2c1cc1n(c2=O)Cc2cc3ccccc3nc2-1 (single isomer, unassigned; (+)) [(+)-Camptothecin]",0.979 (active)
18,C=C[C@H]1CN2CC[C@H]1C[C@@H]2[C@@H](O)c1ccnc2ccccc12 [Cinchonine],-0.188
19,CC(=O)OCC1=C(C(=O)O)N2C(=O)[C@@H](N)[C@H]2SC1 [7-Aminocephalosporanic acid],0.00874
20,O=C(O)C1C2CCC(O2)C1C(=O)O (stereo not given) [Sodium Demethylcantharidate],0.314
